Here are results for five compounds from the supplement of paper PMC6897291.

The experiment relates to RIVA. The experiment can be described thus: growth inhibition by drug plus 177Lu-lilotomab satetraxetan (1 - RLU/untreated control) (fraction); higher = stronger inhibition. To be noted: 177Lu-lilotomab satetraxetan 0.5 ug/ml. As for the experimental part:
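RIVA (RI-1) ABC-DLBCL cells were pretreated or not for 18 h with 0.5 ug/ml 177Lu-lilotomab satetraxetan (600 MBq/mg), washed and seeded (3000 cells/well) on 384-well plates pre-printed with the Selleck Cambridge Cancer Compound library. Viability was read by RealTime-Glo luminescence on days 3-6 after seeding. Effect = 1 - RLU/mean RLU of the 48 untreated no-drug control wells per plate; Bliss score = (M-E)/(1-Fa).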

Where a name gives a salt, the structure may show the parent alone.

Take `Nc1nc(OCc2cc(Br)cs2)c2[nH]cnc2n1` [Lomeguatrib]: the “growth inhibition by drug plus 177Lu-lilotomab satetraxetan” value (“growth inhibition” for short) by setting is: (10 nM, time (day): 3) 0.437; (10 nM, time (day): 4) 0.531; (10 nM, time (day): 5) 0.544; (10 nM, time (day): 6) 0.548; (100 nM, time (day): 3) 0.404; (100 nM, time (day): 4) 0.479. Further, the “growth inhibition” value by setting is: (100 nM, time (day): 5) 0.488; (100 nM, time (day): 6) 0.463.
Consider `C[C@H](NC(=O)Cc1cc(F)cc(F)c1)C(=O)N[C@@H]1C(=O)N(C)c2ccccc2-c2ccccc21`, for which the “growth inhibition” value is, setting by setting: (10 nM, time (day): 3) 0.291; (10 nM, time (day): 4) 0.422; (10 nM, time (day): 5) 0.458; (10 nM, time (day): 6) 0.48; (100 nM, time (day): 3) 0.298; (100 nM, time (day): 4) 0.4. Besides, the “growth inhibition” value by setting is: (100 nM, time (day): 5) 0.412; (100 nM, time (day): 6) 0.389.
On to `COc1cc2c(cc1O)CC[C@@H]1[C@@H]2CC[C@]2(C)[C@@H](O)CC[C@@H]12` [2-Methoxyestradiol], for which the “growth inhibition” value is 0.476 (10 nM, time (day): 3); 0.534 (10 nM, time (day): 4); 0.548 (10 nM, time (day): 5); 0.552 (10 nM, time (day): 6); 0.308 (100 nM, time (day): 3); 0.401 (100 nM, time (day): 4). Further, the “growth inhibition” value reads like this: (100 nM, time (day): 5) 0.422; (100 nM, time (day): 6) 0.439.
For `CN(C)CCOc1ccc(/C(=C(/CCCl)c2ccccc2)c2ccccc2)cc1` [Toremifene Citrate (Fareston, Acapodene)], the “growth inhibition” value (10 nM, time (day): 3) is 0.724; the “growth inhibition” value (10 nM, time (day): 4) came out at 0.722; the “growth inhibition” value (10 nM, time (day): 5) was determined as 0.729; the “growth inhibition” value (10 nM, time (day): 6) is 0.733; the “growth inhibition” value (100 nM, time (day): 3) worked out at 0.696; the “growth inhibition” value (100 nM, time (day): 4) was determined as 0.711. Also, the “growth inhibition” value by setting is: (100 nM, time (day): 5) 0.713; (100 nM, time (day): 6) 0.72.
Consider `CCN(CC)CCNC(=O)c1c(C)[nH]c(/C=C2\C(=O)Nc3ccc(F)cc32)c1C` [Sunitinib Malate (Sutent)], for which the “growth inhibition” value was determined as 0.291 (10 nM, time (day): 3); 0.452 (10 nM, time (day): 4); 0.477 (10 nM, time (day): 5); 0.49 (10 nM, time (day): 6); 0.257 (100 nM, time (day): 3); 0.374 (100 nM, time (day): 4). Besides, the “growth inhibition” value (100 nM, time (day): 5) was found to be 0.387 and the “growth inhibition” value (100 nM, time (day): 6) is 0.364.
